This is one part of a sample in which the strongest signals are shown more often than they occur.
B1: Flo5 (Saccharomyces cerevisiae), P38894 (protein)
chain: MGSSHHHHHHSSGLVPRGSHMSGATEACLPAGQRKSGMNINFYQYSLKDSSTYSNAAYMAYGYASKTKLGSVGGQTDISIDYNIPCVSSSGTFPCPQEDSYGNWGCKGMGACSNSQGIAYWSTDLFGFYTTPTNVTLEMTGYFLPPQTGSYTFSFATVDDSAILSVGGSIAFECCAQEQPPITSTNFTINGIKPWDGSLPDNITGTVYMYAGYYYPLKVVYSNAVSWGTLPISVELPDGTTVSDNFEGYVYSFDDDLSQSNCTIPDPSIH
B2: Neuropilin-2 (Homo sapiens), O60462 (protein)
chain: MDMFPLTWVFLALYFSRHQVRGQPDPPCGGRLNSKDAGYITSPGYPQDYPSHQNCEWIVYAPEPNQKIVLNFNPHFEIEKHDCKYDFIEIRDGDSESADLLGKHCGNIAPPTIISSGSMLYIKFTSDYARQGAGFSLRYEIFKTGSEDCSKNFTSPNGTIESPGFPEKYPHNLDCTFTILAKPKMEIILQFLIFDLEHDPLQVGEGDCKYDWLDIWDGIPHVGPLIGKYCGTKTPSELRSSTGILSLTFHTDMAVAKDGFSARYYLVHQEPLENFQCNVPLGMESGRIANEQISASSTYSDGRWTPQQSRLHGDDNGWTPNLDSNKEYLQVDLRFLTMLTAIATQGAISRETQNGYYVKSYKLEVSTNGEDWMVYRHGKNHKVFQANNDATEVVLNKLHAPLLTRFVRIRPQTWHSGIALRLELFGCRVTDAPCSNMLGMLSGLIADSQISASSTQEYLWSPSAARLVSSRSGWFPRIPQAQPGEEWLQVDLGTPKTVKGVIIQGARGGDSITAVEARAFVRKFKVSYSLNGKDWEYIQDPRTQQPKLFEGNMHYDTPDIRRFDPIPAQYVRVYPERWSPAGIGMRLEVLGCDWTDSKPTVETLGPTVKSEETTTPYPTEEEATECGENCSFEDDKDLQLPSGFNCNFDFLEEPCGWMYDHAKWLRTTWASSSSPNDRTFPDDRNFLRLQSDSQREGQYARLISPPVHLPRSPVCMEFQYQATGGRGVALQVVREASQESKLLWVIREDQGGEWKHGRIILPSYDMEYQIVFEGVIGKGRSGEIAIDDIRISTDVPLENCMEPISAFAGENFKVDIPEIHEREGYEDEIDDEYEVDWSNSSSATSGSGAPSTDKEKSWLYTLDPILITIIAMSSLGVLLGATCAGLLLYCTCSYSGLSSRSCTTLENYNFELYDGLKHKVKMNHQKCCSEA

Assays:
Experiment in all cases: glycan array binding signal (z-score within array); higher = stronger binding
Details in all cases: glycan notation: IUPAC condensed, linker removed
[1] = biological target: Fuc(a1-2)Gal(b1-3)GalNAc(b1-3)Gal
Outline: (§1)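 Columns mapping to the same glycan were averaged after glycan names were converted to IUPAC-condensed notation. The data come from 3228 arrays in the Consortium for Functional Glycomics database, limited to those with an available protein sequence. Binding is reported as a within-array Z-score averaged across arrays of one protein sequence and across linkers.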

[2] = biological target: Fuc(a1-2)Gal(b1-4)Glc
Outline: as §1

[3] = biological target: Fuc(a1-2)Gal(b1-4)GlcNAc(b1-3)Gal(b1-4)GlcNAc(b1-3)Gal(b1-4)GlcNAc
Outline: as §1

[4] = biological target: Fuc(a1-2)Gal(b1-4)[Fuc(a1-3)]GlcNAc(b1-3)Gal(b1-4)[Fuc(a1-3)]GlcNAc
Outline: as §1

[5] = biological target: Fuc(a1-2)[Gal(a1-4)]Gal(b1-4)GlcNAc
Outline: as §1

[6] = biological target: Fuc(a1-2)[GalNAc(a1-4)]Gal(b1-4)GlcNAc
Outline: as §1

[7] = biological target: Fuc(a1-3)[Gal(b1-4)]Glc6S
Outline: as §1

[8] = biological target: Fuc(a1-3)[Gal(b1-4)]GlcNAc(b1-2)Man(a1-6)[Gal(b1-4)GlcNAc(b1-2)Man(a1-3)]Man(b1-4)GlcNAc(b1-4)GlcNAc
Outline: as §1

[9] = biological target: Fuc(a1-3)[Gal(b1-4)]GlcNAc(b1-4)Gal(b1-4)[Fuc(a1-3)]GlcNAc(b1-4)Gal(b1-4)[Fuc(a1-3)]GlcNAc
Outline: as §1

[10] = biological target: Fuc(a1-3)[Neu5Ac(a2-3)]Gal(b1-4)GlcNAc(b1-3)GalNAc
Outline: as §1

[11] = biological target: Gal(b1-3)[Fuc(a1-4)]GlcNAc
Outline: as §1

[12] = biological target: Gal(b1-3)[Neu5Ac(b2-6)]GalNAc
Outline: as §1

[13] = biological target: Gal(b1-4)GalNAc(a1-3)[Fuc(a1-2)]Gal(b1-4)GlcNAc
Outline: as §1

[14] = biological target: Gal3S(b1-3)GalNAc
Outline: as §1

[15] = biological target: Gal3S(b1-4)Glc6S
Outline: as §1

[16] = biological target: Gal6S(b1-4)Glc
Outline: as §1

[17] = biological target: Glc(b1-6)Glc
Outline: as §1

[18] = biological target: GlcNAc(b1-3)Gal(b1-4)GlcNAc(b1-3)Gal(b1-4)GlcNAc
Outline: as §1

[19] = biological target: GlcNAc(b1-3)[GlcNAc(b1-6)]Gal(b1-4)GlcNAc
Outline: as §1

[20] = biological target: GlcNAc(b1-4)[GlcNAc(b1-6)]GalNAc
Outline: as §1

[21] = biological target: Man(a1-2)Man(a1-2)Man(a1-3)Man
Outline: as §1

[22] = biological target: Man(a1-3)[Man(a1-6)]Man(a1-6)[Man(a1-3)]Man
Outline: as §1

[23] = biological target: Neu5Ac(a2-3)Gal(b1-4)GlcNAc(b1-6)[Gal(b1-3)]GalNAc
Outline: as §1

[24] = biological target: Neu5Ac(a2-8)Neu5Ac
Outline: as §1

[25] = biological target: Neu5Ac(a2-8)Neu5Ac(a2-3)[GalNAc(b1-4)]Gal(b1-4)Glc
Outline: as §1

[26] = biological target: Neu5Ac(a2-8)Neu5Ac(a2-8)Neu5Ac(a2-8)Neu5Ac(a2-3)[GalNAc(b1-4)]Gal(b1-4)Glc
Outline: as §1

[27] = biological target: Neu5Ac9Ac(a2-3)Gal(b1-4)GlcNAc
Outline: as §1

[28] = biological target: Neu5Ac(a2-6)Gal(b1-4)GlcNAc(b1-2)Man(a1-3)Man(b1-4)GlcNAc(b1-4)GlcNAc
Outline: as §1

[29] = biological target: Neu5Ac(a2-6)Gal(b1-4)GlcNAc(b1-2)Man(a1-3)[GlcNAc(b1-2)Man(a1-6)]Man(b1-4)GlcNAc(b1-4)GlcNAc
Outline: as §1

Binder | glycan array binding signal (z-score) [1] | glycan array binding signal (z-score) [2] | glycan array binding signal (z-score) [3] | glycan array binding signal (z-score) [4] | glycan array binding signal (z-score) [5] | glycan array binding signal (z-score) [6] | glycan array binding signal (z-score) [7] | glycan array binding signal (z-score) [8] | glycan array binding signal (z-score) [9] | glycan array binding signal (z-score) [10] | glycan array binding signal (z-score) [11] | glycan array binding signal (z-score) [12] | glycan array binding signal (z-score) [13] | glycan array binding signal (z-score) [14] | glycan array binding signal (z-score) [15] | glycan array binding signal (z-score) [16] | glycan array binding signal (z-score) [17] | glycan array binding signal (z-score) [18] | glycan array binding signal (z-score) [19] | glycan array binding signal (z-score) [20] | glycan array binding signal (z-score) [21] | glycan array binding signal (z-score) [22] | glycan array binding signal (z-score) [23] | glycan array binding signal (z-score) [24] | glycan array binding signal (z-score) [25] | glycan array binding signal (z-score) [26] | glycan array binding signal (z-score) [27] | glycan array binding signal (z-score) [28] | glycan array binding signal (z-score) [29]
B1 | 1.59 | 1.59 | -0.14 | -0.205 | -0.23 | 3.78 | -0.024 | -0.206 | -0.162 | -0.232 | -0.153 | -0.121 | -0.189 | -0.17 | 8.31 | -0.082 | -0.203 | -0.027 | -0.156 | -0.139 | 6.07 | 3.11 | -0.196 | -0.148 | -0.104 | -0.149 | -0.126 | – | –
B2 | – | – | – | – | – | – | – | – | – | – | – | – | – | – | – | – | – | – | – | – | – | – | – | – | – | – | – | -0.201 | -0.609

Source: the supplement of paper PMC8728848
